Rows were chosen to be rich in hits. Some 3% of all compounds tested hit in one or more screens of this group.
HEK293 viab = GF-AFC viability counterscreen for inhibitors of alpha-synuclein gene (SNCA) expression | HEK-293-SNCA-luc viability, GF-AFC fluorescence, 24 h | Potency, µM (top dose mostly 57.1 µM), inactives show at the highest dose activity change, negative = cytotoxicity, hits mostly cytotoxic | 150,000 tested, 0.12% active | AID 1671193, 2021;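 further: potency means the concentration at half of the fitted maximal effect; 0% = DMSO-treated cells and -100% = medium-only wells without cells; nearly all actives have a fitted effect of over 30% in size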
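HEK-293-SNCA-luc cells (1500/well) plated 24 h, then exposed 24 h to a dilution series; GF-AFC added 30 min at 37C, fluorescence 405/540 nm; normalised to medium-only and DMSO wells, Hill fit.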
SNCA expr inh = Primary qHTS assay for inhibitors of alpha-synuclein gene (SNCA) expression. HEK-293 SNCA-luciferase knock-in, luminescence, 24 h. Potency, µM (titrated, usually from 57.2 µM), inactives show at the highest dose activity change, negative = inhibition, most hits filed as inhibitors. 140,000 tested, 0.17% active;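 further: potency means the concentration at half of the fitted maximal effect; plate controls were DMSO cells for no effect and cell-free wells for full effect; nearly all actives have a fitted effect of over 45% in size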
KDM5B inh = Primary screen for KDM5B Histone Demethylases FDH-coupled qHTS | 220,000 tested, 2.6% active | KDM5B demethylase, FDH-coupled NADH fluorescence (FDH is formaldehyde dehydrogenase) | Potency, µM (doses to about 57.7 µM), hits mostly inhibitors | Lysine-specific demethylase 5B (Homo sapiens), Q9UGL1 | AID 1347165, 2019; further: potency means the concentration at half of the fitted maximal effect; 0% is about no effect; nearly all actives have a fitted effect of over 70% in size
Target sequence (Q9UGL1 whole entry, looked up): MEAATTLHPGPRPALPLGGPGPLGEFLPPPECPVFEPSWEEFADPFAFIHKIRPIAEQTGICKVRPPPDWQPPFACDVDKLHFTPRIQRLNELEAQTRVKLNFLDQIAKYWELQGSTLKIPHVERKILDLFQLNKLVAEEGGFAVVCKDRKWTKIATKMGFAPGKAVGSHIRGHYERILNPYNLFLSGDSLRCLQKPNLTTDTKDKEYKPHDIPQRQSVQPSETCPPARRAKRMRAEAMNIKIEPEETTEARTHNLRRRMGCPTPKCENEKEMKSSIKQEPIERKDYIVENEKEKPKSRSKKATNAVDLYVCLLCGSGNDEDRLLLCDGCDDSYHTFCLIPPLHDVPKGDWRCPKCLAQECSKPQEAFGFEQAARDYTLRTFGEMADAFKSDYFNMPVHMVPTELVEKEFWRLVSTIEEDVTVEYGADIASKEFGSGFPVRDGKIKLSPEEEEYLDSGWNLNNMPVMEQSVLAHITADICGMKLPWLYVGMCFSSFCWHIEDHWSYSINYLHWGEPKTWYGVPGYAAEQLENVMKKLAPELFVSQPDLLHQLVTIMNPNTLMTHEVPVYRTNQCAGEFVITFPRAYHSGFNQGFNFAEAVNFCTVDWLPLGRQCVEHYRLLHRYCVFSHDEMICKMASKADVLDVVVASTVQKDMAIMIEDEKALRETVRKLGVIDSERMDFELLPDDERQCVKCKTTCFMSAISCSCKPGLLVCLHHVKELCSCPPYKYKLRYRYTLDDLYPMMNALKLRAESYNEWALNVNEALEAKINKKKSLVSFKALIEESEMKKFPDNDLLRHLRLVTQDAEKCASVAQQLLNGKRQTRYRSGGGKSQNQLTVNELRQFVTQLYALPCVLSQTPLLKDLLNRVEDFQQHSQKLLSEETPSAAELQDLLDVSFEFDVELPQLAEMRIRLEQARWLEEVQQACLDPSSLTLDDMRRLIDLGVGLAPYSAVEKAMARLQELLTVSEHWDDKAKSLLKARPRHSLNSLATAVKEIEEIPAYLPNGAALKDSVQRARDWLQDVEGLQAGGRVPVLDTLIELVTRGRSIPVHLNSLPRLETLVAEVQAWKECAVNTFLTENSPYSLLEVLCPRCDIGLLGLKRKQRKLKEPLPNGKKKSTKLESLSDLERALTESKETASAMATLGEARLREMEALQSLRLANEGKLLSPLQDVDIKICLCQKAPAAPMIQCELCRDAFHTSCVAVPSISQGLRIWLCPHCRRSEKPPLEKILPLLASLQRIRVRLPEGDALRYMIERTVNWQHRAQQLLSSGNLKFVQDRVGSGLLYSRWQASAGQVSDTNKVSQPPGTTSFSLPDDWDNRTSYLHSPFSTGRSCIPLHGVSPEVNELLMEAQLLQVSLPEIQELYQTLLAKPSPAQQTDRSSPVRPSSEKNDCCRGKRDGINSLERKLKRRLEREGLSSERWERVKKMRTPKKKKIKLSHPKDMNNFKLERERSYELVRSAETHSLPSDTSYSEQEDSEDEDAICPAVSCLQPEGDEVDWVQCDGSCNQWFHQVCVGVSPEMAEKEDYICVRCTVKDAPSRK
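qHTS format, multiple compound concentrations. Buffer 50 mM HEPES pH 7.5/0.01% Tween-20; 200 nM KDM5BΔAP final; 10 min compound preincubation; substrate-mix levels 12.5 µM peptide, 25 µM α-KG, 0.25 mM NAD⁺; 30 min RT; ΔRFU.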
IP6K1 inhibitor = Primary qHTS assay for small molecule inhibitors of Inositol hexaphosphate kinase 1 (IP6K1). IP6K1 kinase, ADP-Glo luminescence, 2 h; hits give low values. activity change, % (series mostly up to about 58 µM). Inositol hexakisphosphate kinase 1 (Homo sapiens), Q92551. 140,000 tested, 0.81% active. AID 1645851, 2021; in the data active means activity change below about -25%; further: on the % scale 0 is the no-effect control and ±100 the full control effect
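ADP-Glo luminescence measures ADP made by human IP6K1 during a 2 h RT reaction with ATP/IP6 (mix at 1.3 mM/130 uM); top library doses 57.5 and 19.1 uM final.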
* = called active by the depositor; i = inactive; ? = inconclusive; · = no result given; [ ] = dose if it differs, or a comment. Unless noted, the call rests on the fitted dose curve; in most records, active means well fitted curve in the direction sought with a large enough effect; inconclusive means small, poorly fitted or top-dose-only effect, or another doubt; inactive means no such curve, though single readings can be large; an effect the other way counts as inactive or inconclusive.

SMILES | HEK293 viab | SNCA expr inh | KDM5B inh | IP6K1 inhibitor
COc1ccc(-c2ccc3ncc(Nc4cc(F)ccc4OC)n3n2)cn1 | 4%[87.6 µM] | -25%[87.6 µM] | i | -15
CC1CCN(CCc2nc3c([nH]2)CC(C)(C)CNC3=O)CC1 | 4% | 17% | i | -13
CC(=O)Nc1nc2c(C)cc(NS(=O)(=O)Cc3ccccc3)cc2s1 | · | · | i | ·
CC(C)c1noc(-c2cccn3c(CNC(=O)C4CC4)nnc23)n1 | 8% | -8% | 28µM* | 7
CCOc1cc(/C=C2\NC(=O)NC2=O)cc(I)c1OC(C)C | · | · | i | ·
CC(NC(=O)c1n[nH]c2ccccc12)C(=O)N1CCN(c2ccccn2)CC1 (stereo not drawn) | 5% | 2% | 22µM* | 2
COc1cc(F)ccc1-c1ccnc2nc(C3CCCCC3)nn12 | -8% | 9% | 28µM* | -1
CC(C)(C)C(=O)N1CCCN(c2nc3ncccc3o2)CC1 | 9%[87.6 µM] | -6%[87.6 µM] | 35µM* | -10
Cc1c(/C=C(/C#N)c2ccccn2)cc(C#N)n1C | · | · | i | ·
O=C1[C@@H]2C[C@@H](CN2Cc2ccnc3ccccc23)Oc2ccccc2N1CC1CC1 | -5%[87.6 µM] | -16%[87.6 µM] | 35µM* | -7
Cc1nc(CN2C[C@H](C(=O)N3CCN(c4ccccn4)CC3)C[C@@H]2c2ccc(F)cc2)cs1 | -7% | -29% | 28µM* | -3
O=C1c2cc(N3CCOCC3)nc(-c3ccc(F)cc3)c2CN1CC1CC1 | -8%[87.6 µM] | 18%[87.6 µM] | 40µM* | 13
Cc1ccc(/C=C/C(=O)c2ccc(O)c(CCCl)c2)c(C)c1 | · | · | i | ·
CN1Cc2cccn2CC1CNC(=O)c1ccsc1 (stereo not drawn) | -16% | -11% | 20µM* | -11
O=C([C@H]1CCC[C@H](O)C1)N1CCN(c2ccnc3nncn23)CC1 | 3% | -6% | ? | 7
Cc1noc(C)c1-c1cc2cc(CN(C)C)oc2c(-c2ccc([S+](C)(=O)[O-])cc2)n1 | -6%[87.6 µM] | -23%[87.6 µM] | 40µM* | 1
COC(=O)C1CCCCN1S(=O)(=O)c1c(F)cccc1F (stereo not drawn) | · | · | i | ·
COc1ccc(-c2nc3c(c(=O)[nH]2)CCN(S(=O)(=O)c2cccs2)C3)cc1 | -7% | -16% | 20µM* | 29
O=C(NCCc1nnc2n1CCCCC2)Nc1ccccc1 | · | · | i | ·
O=C1CCN(C(=O)[C@@H]2CCCN2Cc2ccc(F)cc2F)CCCCCCN1 | 7% | -13% | ? | 2
CN(Cc1cccnc1)C(=O)c1n[nH]c2c1CN(Cc1cccnc1)CC2 | 2% | ? | 25µM* | 10
COc1ccc(NC(=O)c2cc3c(N4CCSCC4)nc(C)cn3n2)cc1OC | -1% | -4% | 28µM* | -17
COc1ccc(-c2nccc3c(=O)cc(N4CCOCC4)oc23)cn1 | -7%[87.6 µM] | 18%[87.6 µM] | 35µM* | -5
O=C(COc1ccccc1-n1cnnc1)NC1CCCc2c1[nH]c1ccccc21 (stereo not drawn) | 5% | 12% | i | 0
CC(C)CN(Cc1nnc2cc(-c3nc(-c4ccccc4)no3)ccn12)CC(C)C | 3% | 6% | ? | 18
SMILES | HEK293 viab | SNCA expr inh | KDM5B inh | IP6K1 inhibitor
Nc1nccnc1C(=O)NCCc1c[nH]c2ccccc12 | · | · | i | ·
c1ccc(CN2CCn3c(nnc3C3CCNCC3)C2)cc1 | 4%[87.6 µM] | 3%[87.6 µM] | 100µM* | -9
CSc1ccc(COC(=O)Cc2c[nH]c3ccccc23)cc1 | · | · | i | ·
Cc1ccc(-c2cc(N3CCCN(C(=O)CCc4ccccc4)CC3)n[nH]2)cc1C | ? | ? | 16µM* | -5
NC(=O)C1CCCN(CCNc2cc(-c3ccccc3)nc3ccnn23)C1 (stereo not drawn) | -1% | -8% | 32µM* | 14
O=C(NCCc1cnc[nH]1)c1ccc(-c2ncc3cnc(-c4cccc(F)c4)cn23)cc1 | -16%[87.6 µM] | -11%[87.6 µM] | ? | -3
c1ccc(Cc2nc(-c3ccc4c(c3)OCCCO4)cs2)cc1 | · | · | i | ·
Clc1ccc(CN2CCc3ccccc3C2)cc1 | · | · | i | ·
COc1cccc(-c2ccc(C(=O)N3CCC(NC(=O)c4ccccc4)CC3)cc2)c1 | 8%[12.5 µM] | 12% | · | -1
Cn1c(=O)c2c(ncn2CC(=O)Nc2ccc(N3CCCCC3)cc2)n(C)c1=O | · | · | i | ·
COc1nccnc1NC1CCN(C(=O)c2cnn3cccnc23)CC1 | -2% | 11% | ? | -2
O=C(c1cccc2[nH]ccc12)N1CCC2(CC1)N(Cc1cccc(F)c1)C(=O)CS2=O (stereo not drawn) | -2% | 1% | 18µM* | -9
Cc1cc(C)n(CC(=O)N[C@@H]2CN(c3ncccn3)C[C@H]2CN(C)C)n1 | 11% | 2% | 28µM* | 24
COCCNc1ncccc1-c1noc([C@@H]2CCCN2Cc2ccncc2)n1 | -15%[87.6 µM] | 10%[87.6 µM] | 28µM* | 15
Cc1cc(=O)n(CC(=O)Nc2cccc(C(C)C)c2)c(N2CCc3ccccc3C2)n1 | -8% | 2% | 22µM* | 26
CN(Cc1ccc(-c2ccc(Cl)cc2)o1)C(=O)CSc1nnc(C2CC2)n1CCC(N)=O | · | · | i | ·
CN(CCC(O)c1ccccc1)c1nccc(-c2cccnc2)n1 (stereo not drawn) | -4% | ? | 28µM* | 2
CCOCC1(C)COc2ccc(C(=O)NCCc3ccccc3)cc2N1 (stereo not drawn) | 7%[87.6 µM] | 71%[87.6 µM] | 40µM* | -10
CCC(=O)c1ccc(NC(C)=O)cc1O | · | · | i | ·
COc1ccc(-c2ccnc3nc(CCc4ccc(OC)c(OC)c4)nn23)cc1 | -6% | 5% | 25µM* | -11
COc1ccc(NC(=O)c2ccc3c(c2)NC(C)(COc2ccccc2)CO3)cn1 (stereo not drawn) | -17%[87.6 µM] | ? | 32µM* | 1
Cc1nc(-c2ccc(S(=O)(=O)Nc3ccc(F)cc3F)cc2)co1 | · | · | i | ·
C#CCOc1ccccc1CN1CCN(c2ncc(F)cn2)CC1 | 6% | 0% | 28µM* | 15
O=c1cc(-c2cccnc2)oc2c(NCc3ccc(F)cc3)nccc12 | 11%[87.6 µM] | 28%[87.6 µM] | i | 71
Cc1nn(-c2ccccc2)c2c1C(C1CC1)N(CC1CN(C(=O)C3CC3)C1)C2=O (stereo not drawn) | · | · | · | 17
C[S+](=O)([O-])NCc1nnc2n1C(C(=O)NCc1ccccc1)CC2 (stereo not drawn) | 0%[12.5 µM] | -3%[87.6 µM] | · | 11
Cc1cccc(NC(=O)NCc2nc(-c3ccccc3)oc2C)c1C | · | · | i | ·
CCc1nc2nccc(-c3ccc(OC)cc3F)n2n1 | 7% | -19% | i | -9
